PubChem BioAssay AID485346 (Sanford-Burnham Center for Chemical Genomics, 2010)
Among all 330,000 compounds or so, about 10,000 (3%) were called active. The entries come from a sample that favours actives as a whole. Unmarked numbers belong to inactive results.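 How the source made its calls: active means inhibition of at least 50% at 8 µM in the primary screen; inactive means the rest.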

The molecules below were run against Protein Mdm4 (Homo sapiens) + E3 ubiquitin-protein ligase Mdm2 (Homo sapiens) (UniProt O15151+Q00987) (assay: inhibitors of human Mdm2-MdmX association, primary screen, cell-based, luminescence, split luciferase, SaOS-2, uHTS (AID 485346)). Details: SaOS-2 split-luciferase Mdm2/MdmX complementation, at 8 µM, hits give high values.
Protein Mdm4 (Homo sapiens) + E3 ubiquitin-protein ligase Mdm2 (Homo sapiens), sequence (O15151 whole entry, looked up): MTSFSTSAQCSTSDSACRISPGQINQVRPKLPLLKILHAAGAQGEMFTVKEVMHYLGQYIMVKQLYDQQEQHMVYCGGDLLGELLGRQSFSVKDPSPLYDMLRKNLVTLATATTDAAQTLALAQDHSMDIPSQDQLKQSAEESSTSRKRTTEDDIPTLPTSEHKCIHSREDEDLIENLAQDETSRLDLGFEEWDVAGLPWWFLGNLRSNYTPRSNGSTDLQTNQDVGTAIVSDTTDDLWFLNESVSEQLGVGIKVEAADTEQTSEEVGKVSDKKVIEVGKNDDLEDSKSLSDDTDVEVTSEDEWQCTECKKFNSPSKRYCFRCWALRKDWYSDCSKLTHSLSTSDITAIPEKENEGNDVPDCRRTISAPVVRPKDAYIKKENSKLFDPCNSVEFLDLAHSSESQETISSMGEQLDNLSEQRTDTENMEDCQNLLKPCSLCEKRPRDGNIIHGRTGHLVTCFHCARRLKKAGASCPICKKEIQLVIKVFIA
Protein Mdm4 (Homo sapiens) + E3 ubiquitin-protein ligase Mdm2 (Homo sapiens), sequence (Q00987 whole entry, looked up): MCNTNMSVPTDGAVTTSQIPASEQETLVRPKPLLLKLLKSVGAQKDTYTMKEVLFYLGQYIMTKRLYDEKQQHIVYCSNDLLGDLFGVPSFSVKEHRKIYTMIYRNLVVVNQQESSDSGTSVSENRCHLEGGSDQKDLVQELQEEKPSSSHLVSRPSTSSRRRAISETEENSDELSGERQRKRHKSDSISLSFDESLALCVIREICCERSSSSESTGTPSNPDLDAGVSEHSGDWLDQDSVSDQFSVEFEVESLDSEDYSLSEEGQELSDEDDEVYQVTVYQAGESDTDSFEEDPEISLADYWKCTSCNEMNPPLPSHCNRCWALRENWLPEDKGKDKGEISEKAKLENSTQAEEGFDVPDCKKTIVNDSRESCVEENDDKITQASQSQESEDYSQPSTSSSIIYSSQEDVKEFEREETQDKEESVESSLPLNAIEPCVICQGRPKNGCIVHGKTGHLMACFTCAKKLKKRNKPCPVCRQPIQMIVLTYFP

In the case of `Cc1ccc(C(=O)Nc2sc(Cc3ccc4c(c3)OCO4)c(C)c2C(N)=O)cc1`, the inhibition is reported as 75.3% (active).
`O=C1/C(=C/c2ccc(F)cc2)SC(=S)N1CCCC(=O)N1CCCCC1CCO` (configuration not stated) was tested, and the inhibition was 81.8% (active).
`CCCCn1ccnc1C(=O)c1cccc(S(=O)(=O)N2c3ccccc3CC2C)c1` (configuration not stated) was tested, and the inhibition was 55.3% (active).
For `O=[N+]([O-])c1c(NCCO)cc(Sc2nc3ccccc3s2)c2nonc12`, the inhibition was 50.1% (active).
With `Cc1cc(C(=O)COc2ccccc2[N+](=O)[O-])c(C)n1-c1cccc(S(=O)(=O)N2CCOCC2)c1` the inhibition was 71.1% (active).
With `CCN(CC)c1ccc(/C=N/NC(=O)c2cnccn2)c(O)c1` the inhibition was 72.8% (active).
For `CCN(CC)c1ccc(/C=N/Nc2nc(C)cc(C)n2)c(O)c1`, the inhibition was 72.9% (active).
In the case of `CC[C@]1(O)CC2CN(CCc3c([nH]c4ccccc34)[C@@](C(=O)OC)(c3cc4c(cc3OC)N(C=O)[C@H]3[C@@](O)(C(=O)OC)[C@H](OC(C)=O)[C@]5(CC)C=CCN6CC[C@]43[C@@H]65)C2)C1` (some centres not stated), the inhibition is reported as 67.5% (active).
For `CC[C@]1(O)C[C@@H]2CN(CCc3c([nH]c4ccccc34)[C@@](C(=O)OC)(c3cc4c(cc3OC)N(C)[C@H]3[C@@](O)(C(=O)OC)[C@H](OC(C)=O)[C@]5(CC)C=CCN6CC[C@]43[C@@H]65)C2)C1`, the inhibition was 85.9% (active).
For `CCCc1nc2c(c(=O)c3ccccc3n2C)c(=O)n1C1CCCCCC1`, the inhibition was 76.1% (active).
With `CCc1ccc(N(CC)c2ncnc3nc[nH]c23)cc1` the inhibition was 63% (active).
`CCOc1ccc(-n2c(O)c(/C=N/Nc3nc(C)cc(C)n3)c3ccccc3c2=O)cc1` was tested, and the inhibition was 65.3% (active).
`CC(=O)c1ccc(Oc2cc(C)nc(-n3nc(C)cc3C)n2)cc1` was tested, and the inhibition was 59.2% (active).
With `C=CCn1c(C)cc(C(=O)CN2C(=O)c3ccccc3C2=O)c1C` the inhibition was 68% (active).
For `CC(C)n1cnc2c(NCc3ccccc3)cc(N[C@@H](CO)Cc3ccccc3)cc21`, the inhibition was 93.5% (active).
With `Cc1nnnn1/C(=C\c1ccccc1)C(=O)OCC(=O)N1CC2(C)CC1CC(C)(C)C2` (configuration not stated) the inhibition was 57.8% (active).
In the case of `CCc1nn(-c2cc(Oc3cccc4ccccc34)nc(-c3ccccc3)n2)c(N)c1C#N`, the inhibition is reported as 86.8% (active).

In order of rising inhibition:
1. COCc1nnc(NC(=O)c2ccc3c(c2)OCO3)s1  -40.4%
2. COCCCNC(=S)NCCNc1nc2cc(C)c(C)cc2cc1C#N  -28.9%
3. Cc1cc(S(=O)(=O)N2CCOCC2)ccc1OCC(=O)N1CCOCC1  -24.7%
4. CCN(CC)CCCN=Cc1c(O)n(-c2ccc(C)cc2)c(=O)c2ccccc12  -22.5%
5. O=C(O)c1ccccc1CSc1nc2ccccc2s1  -21.2%
6. Cc1ccccc1OCC(=O)Nc1ccc(S(=O)(=O)N2CCOCC2)cc1  -21.2%
7. COc1cc(C(=O)OCc2cc(=O)n3ccsc3n2)ccc1OC(C)C  -18.9%
8. Cc1cccc(C(=O)NCC(=O)OCC(=O)N2CC3(C)CC2CC(C)(C)C3)c1 (configuration not stated)  -13.6%
9. COc1ccc(CC(=O)Nc2sc(Cc3ccccc3)c(C)c2C(N)=O)cc1  -12.1%
10. CC(C)(C)n1nc(Cc2cccc3ccccc23)c(C#N)c1N  -12%
11. Cc1cc(C)n(-c2ccc(C(=O)O)cc2[N+](=O)[O-])n1  -9.75%
12. C/C(=N\NC(=O)c1cc(-c2ccc(O)cc2)nc2ccccc12)c1cccnc1  -9.48%
13. COc1ccc(C(C)=O)cc1CSc1nc2nc(C)cc(C)n2n1  -8.43%
14. CCOC(=O)C1C(c2ccc(OC)c(OC)c2)c2c([nH][nH]c2=O)CC1(C)O (configuration not stated)  -7.74%
15. O=C(Nc1ccc2c(c1)OCCO2)c1cnccn1  -7.26%
16. CCCCn1c(=S)[nH]c2cc(S(=O)(=O)N3CCCCC3)ccc21  -7.07%
17. Cc1ccc(O)c(NC(=S)NC(=O)COc2ccc(Br)cc2)c1  -6.04%
18. CCN(C(=O)CSc1nnnn1-c1ccc(OC)cc1)C1CCS(=O)(=O)C1 (configuration not stated)  -4.86%
19. O=C(COC(=O)Cn1[nH]c(=O)c2ccccc2c1=O)Nc1c(Cl)cccc1C(F)(F)F  -4.75%
20. CC(=O)N1C(=O)/C(=C2\SC(=S)N(NC(=O)c3ccc(O)cc3)C2=O)c2ccccc21  -4.31%
21. CCN(C(=O)CN1C(=O)/C(=C/c2ccc(F)cc2)SC1=S)C1CCS(=O)(=O)C1 (configuration not stated)  -3.51%
22. COc1ccc(C(=O)OCC(=O)N2CC(=O)Nc3ccccc32)cc1Br  -3.51%
23. Cc1ccc(NC(=O)c2ccc(CSc3ncnc4nc[nH]c34)cc2)c(C)c1  -2.54%
24. CCCCN1C(=S)NC[C@@H]1C(C)CC (some centres not stated)  -2.44%
25. CC#CC[N+](C)(C)CCCCCC  -0.896%
26. CC1CCN(C(=O)c2cc3nc(C4CC4)cc(C(F)(F)F)n3n2)CC1  0.061%
27. CCc1cc2c(=O)n(-c3ccccc3)c(SCC(=O)O)nc2s1  0.424%
28. Cc1nn2c(NCCN(C)C)c3c(nc2c1-c1ccccc1)CCC3  1.13%
29. Cc1ccc(S(=O)(=O)N(C)c2ccc(OCC(=O)OCc3ccc(C#N)cc3)cc2)cc1  1.14%
30. COC(=O)C1CCN(C(=O)COC(=O)c2cc(S(=O)(=O)N3CCOCC3)ccc2C)CC1  1.32%
31. Cc1ccc(-n2c(SCC(=O)NCc3ccc4c(c3)OCO4)nnc2-c2cccnc2)c(C)c1  1.7%
32. CC(=O)CCS(=O)(=O)c1ccc(C)c(C)c1  2.16%
33. CCOc1ccc(-n2c(O)c(/C=N/c3ccnn3Cc3ccncc3)c3ccccc3c2=O)cc1  2.6%
34. COC(=O)[C@]1(C)N[C@H](CN(C)C(=O)c2ccc(C(C)(C)C)cc2)[C@@H]2C(=O)N(C)C(=O)[C@@H]21  4.61%
35. CC1CCC2CCCCC2N1C(=O)c1cc([N+](=O)[O-])cc([N+](=O)[O-])c1 (configuration not stated)  5.25%
36. COc1ccc(CCNC(=O)COC(=O)Cc2cccc(F)c2)cc1  5.4%
37. Cn1c2ccccc2c(=O)c2c(O)cccc21  5.57%
38. Cc1cc(C(=O)COC(=O)CCCN2C(=O)c3ccccc3C2=O)c(C)n1C  6.08%
39. CC1Cc2ccccc2N1S(=O)(=O)c1cccc(C(=O)NCC(c2ccco2)N2CCCC2)c1 (configuration not stated)  6.48%
40. O=C(Nc1cc(S(=O)(=O)Nc2ccc(Cl)cc2)ccc1O)c1ccc(F)cc1F  6.95%
41. CCC(CO)Oc1cc(NCc2ccccc2)c2ncn(C3CCCC3)c2c1 (configuration not stated)  7.28%
42. Cn1cc(S(=O)(=O)N2CCN(c3ccc(F)cc3)CC2)c(=O)n(C)c1=O  8.49%
43. CCOc1ccccc1Nc1ccc2nonc2c1[N+](=O)[O-]  9.13%
44. CC1Cc2ccccc2N1S(=O)(=O)c1cccc(C(=O)OCC(=O)N2CCOCC2)c1 (configuration not stated)  9.37%
45. O=C(NCc1nnc(SCC(=O)N2CCCCCC2)o1)c1ccc(F)cc1  10.6%
46. C=CCN(CC=C)C(=O)CN1C(=O)c2ccccc2C1=O  11.2%
47. CCCn1c(C)cc(-c2csc(NC(=O)CCc3nc4ccccc4c(=O)[nH]3)n2)c1C  13.7%
48. Cc1ccc(C(=O)NCC(=O)O)s1  14%
49. CCCC1C(=O)N2C(N(C)C)=Nc3ccc(C)cc3N2C1=O (configuration not stated)  15.1%
50. CCCCn1c(N)c(N(CC)C(=O)/C=C/c2ccco2)c(=O)[nH]c1=O  15.3%
51. CCNC(=O)COc1cc(C)c(Br)c(C)c1  15.7%
52. CC(C)C1C2=C(CC(C)(C)CC2=O)ON1c1ccccc1 (configuration not stated)  16.1%
53. Cc1noc(C)c1S(=O)(=O)Nc1ccc(C(=O)N2CCN(c3ccc(F)cc3)CC2)cc1  16.2%
54. COc1ccc(C(=O)N2CC3(C)CC2CC(C)(C)C3)cc1OC (configuration not stated)  16.7%
55. COc1ccc2[nH]c3c(c2c1)CCN1C(=O)C(CC(=O)NCc2cccc(C(F)(F)F)c2)C[C@H](C(=O)N2CCOCC2)[C@@]31C (some centres not stated)  17.2%
56. COc1ccc(CCNc2ncnc3nc[nH]c23)cc1OC  18.1%
57. COc1cccc(/C=C(/CC(=O)Nc2ccc(N3CCOCC3)cc2)c2nc3ccccc3s2)c1  18.2%
58. Cc1ccc(C(=O)NCCNC(=O)c2cnccn2)cc1  18.3%
59. C=CCn1c(-c2ccccc2OCC)n[nH]c1=S  18.7%
60. CCOc1ccc2c(=O)c(-c3ccc4c(c3)OCCCO4)c(C)oc2c1  19.6%
61. CC1CCN(C(=O)CCc2nnc3ccc(NCc4ccco4)nn23)CC1  22.2%
62. CC(C)n1cnc2c(NCc3ccccc3)cc(OCC3CCN(C)CC3)cc21  22.6%
63. Cc1ccc(S(=O)(=O)N(Cc2ccccc2)c2ccccn2)cc1[N+](=O)[O-]  23.2%
64. Cc1cc(S(=O)(=O)N2CCOCC2)ccc1OCC(=O)Nc1cccc(C(F)(F)F)c1  23.2%
65. Cc1ccc(CNC(=O)c2cc(-c3ccccc3C)n(CC3CC(c4cccc([N+](=O)[O-])c4)=NO3)n2)cc1 (configuration not stated)  26.5%
66. CC(C)(Oc1ccc(C2CC2(Cl)Cl)cc1)C(=O)O (configuration not stated)  26.9%
67. Cc1cc(C)nc(N/N=C/c2c(CO)cnc(C)c2O)n1  27.1%
68. Cc1cc(C)nc(N/N=C/c2c(C)oc3ccccc23)n1  33.3%
69. Cn1c2ccccc2c(=O)c2c(=O)n(Cc3ccco3)c(COc3ccccc3)nc21  33.8%
70. COc1ccc(/C=C2\SC(=S)N(CCCC(=O)NC3CCCC3)C2=O)cc1OC  42.6%
